In the supplement of paper PMC11732987, “Enantioselective OTUD7B fragment discovery through chemoproteomics screening and high-throughput optimisation” (Communications Chemistry, 2025):

How the values were obtained:
Assay in all cases: log2 ratio of Biotin-Ahx-Ub-VS probe labelling (fragment/DMSO); higher = less target engagement (more negative = stronger competition), active = hit call of the paper (q ≤ 0.05, log2 ratio ≤ -1)
Details in all cases: compound concentration: 200 uM; treatment time: 3 h
ALG13 = biological target: T1, ALG13 (UniProt Q9NP73)
T1 sequence (whole entry): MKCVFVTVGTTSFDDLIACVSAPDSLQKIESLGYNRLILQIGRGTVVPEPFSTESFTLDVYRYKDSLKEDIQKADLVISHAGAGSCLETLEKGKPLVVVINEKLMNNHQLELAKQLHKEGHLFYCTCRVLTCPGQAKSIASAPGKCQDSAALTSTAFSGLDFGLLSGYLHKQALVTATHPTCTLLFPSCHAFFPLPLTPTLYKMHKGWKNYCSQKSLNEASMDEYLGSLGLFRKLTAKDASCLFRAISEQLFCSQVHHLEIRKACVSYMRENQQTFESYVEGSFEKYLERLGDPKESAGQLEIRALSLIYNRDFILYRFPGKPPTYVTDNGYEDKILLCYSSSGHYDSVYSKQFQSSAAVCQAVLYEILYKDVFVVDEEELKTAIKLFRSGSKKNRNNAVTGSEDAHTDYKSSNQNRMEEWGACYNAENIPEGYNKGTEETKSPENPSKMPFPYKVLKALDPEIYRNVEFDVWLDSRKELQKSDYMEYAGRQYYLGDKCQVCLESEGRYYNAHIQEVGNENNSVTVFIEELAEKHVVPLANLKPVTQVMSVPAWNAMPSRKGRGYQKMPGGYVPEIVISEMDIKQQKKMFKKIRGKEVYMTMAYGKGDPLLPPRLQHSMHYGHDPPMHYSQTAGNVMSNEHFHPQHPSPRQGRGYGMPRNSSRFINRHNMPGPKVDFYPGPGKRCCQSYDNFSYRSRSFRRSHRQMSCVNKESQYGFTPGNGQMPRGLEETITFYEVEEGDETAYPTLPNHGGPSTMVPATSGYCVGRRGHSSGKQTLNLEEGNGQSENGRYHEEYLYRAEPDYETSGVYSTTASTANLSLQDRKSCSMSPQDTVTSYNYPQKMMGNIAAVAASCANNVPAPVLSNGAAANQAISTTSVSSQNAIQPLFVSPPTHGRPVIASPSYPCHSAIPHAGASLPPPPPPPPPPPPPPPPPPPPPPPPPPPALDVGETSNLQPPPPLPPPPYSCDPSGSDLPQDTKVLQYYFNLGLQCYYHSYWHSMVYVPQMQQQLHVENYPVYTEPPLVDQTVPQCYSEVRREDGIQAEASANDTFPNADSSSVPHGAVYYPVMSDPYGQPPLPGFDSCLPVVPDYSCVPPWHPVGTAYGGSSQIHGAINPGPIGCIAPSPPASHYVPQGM
In short: (§1)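 HEK293T lysate (495 µg per sample, in Tris/CHAPS/IGEPAL buffer with protease inhibitors) was treated in triplicate with fragment at 200 µM or with DMSO for 3 h. It was then treated with Biotin-Ahx-Ub-VS (0.5 µM final) for 1 h. Labelled DUBs were NeutrAvidin-enriched, digested with LysC and trypsin, and run by diaPASEF LC-MS/MS. Spectronaut label-free quantities were global-median-normalised. Values are average log2 ratios fragment/DMSO by unpaired t-test, using proteins with ≥2 unique peptides.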

ATXN3 = ATXN3 (UniProt P54252)
ATXN3, sequence (P54252 whole entry): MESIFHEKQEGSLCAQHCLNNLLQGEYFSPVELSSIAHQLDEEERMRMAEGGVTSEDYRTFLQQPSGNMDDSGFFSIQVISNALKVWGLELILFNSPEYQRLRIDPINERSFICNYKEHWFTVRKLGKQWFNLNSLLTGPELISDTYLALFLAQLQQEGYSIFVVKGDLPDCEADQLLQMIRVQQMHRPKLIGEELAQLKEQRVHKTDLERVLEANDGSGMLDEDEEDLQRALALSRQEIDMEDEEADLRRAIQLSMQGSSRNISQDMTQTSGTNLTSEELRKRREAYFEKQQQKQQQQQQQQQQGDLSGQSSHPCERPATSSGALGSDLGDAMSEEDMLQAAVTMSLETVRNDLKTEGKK
In short: as §1

BAP1 = biological target: T2, BAP1 (UniProt Q92560)
T2 sequence (whole entry): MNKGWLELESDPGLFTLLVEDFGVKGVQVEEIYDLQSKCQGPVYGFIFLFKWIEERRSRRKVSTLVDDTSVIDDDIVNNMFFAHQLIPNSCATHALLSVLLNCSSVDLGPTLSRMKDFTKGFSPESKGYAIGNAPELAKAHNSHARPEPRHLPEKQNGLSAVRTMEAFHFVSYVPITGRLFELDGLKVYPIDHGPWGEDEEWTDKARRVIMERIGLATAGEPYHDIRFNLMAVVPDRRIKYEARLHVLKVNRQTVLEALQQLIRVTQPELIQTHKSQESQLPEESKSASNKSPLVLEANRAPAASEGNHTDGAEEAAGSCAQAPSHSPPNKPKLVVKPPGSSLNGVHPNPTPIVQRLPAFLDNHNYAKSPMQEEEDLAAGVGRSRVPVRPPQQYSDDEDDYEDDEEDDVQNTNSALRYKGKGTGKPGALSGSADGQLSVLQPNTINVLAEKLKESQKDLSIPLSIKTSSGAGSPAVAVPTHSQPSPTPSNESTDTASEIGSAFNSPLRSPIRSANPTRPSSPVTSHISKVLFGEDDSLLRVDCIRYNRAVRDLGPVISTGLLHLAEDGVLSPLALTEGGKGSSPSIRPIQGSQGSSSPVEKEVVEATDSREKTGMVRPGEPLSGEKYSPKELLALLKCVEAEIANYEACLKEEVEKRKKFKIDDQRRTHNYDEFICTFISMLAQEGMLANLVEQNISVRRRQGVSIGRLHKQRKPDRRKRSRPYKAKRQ
In short: as §1

EIF3F = EIF3F (UniProt O00303)
EIF3F, sequence (O00303 whole entry): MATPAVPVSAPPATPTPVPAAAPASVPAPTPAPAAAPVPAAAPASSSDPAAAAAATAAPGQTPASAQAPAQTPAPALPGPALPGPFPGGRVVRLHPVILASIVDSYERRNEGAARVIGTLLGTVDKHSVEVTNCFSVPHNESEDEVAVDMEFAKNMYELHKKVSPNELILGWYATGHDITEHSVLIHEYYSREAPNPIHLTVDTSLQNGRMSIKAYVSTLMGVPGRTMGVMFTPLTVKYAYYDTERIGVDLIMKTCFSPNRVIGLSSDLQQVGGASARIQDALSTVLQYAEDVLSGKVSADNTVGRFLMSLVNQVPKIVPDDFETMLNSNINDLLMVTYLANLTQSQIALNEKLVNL
In short: as §1

EIF3H = EIF3H (UniProt O15372)
EIF3H, sequence (O15372 whole entry): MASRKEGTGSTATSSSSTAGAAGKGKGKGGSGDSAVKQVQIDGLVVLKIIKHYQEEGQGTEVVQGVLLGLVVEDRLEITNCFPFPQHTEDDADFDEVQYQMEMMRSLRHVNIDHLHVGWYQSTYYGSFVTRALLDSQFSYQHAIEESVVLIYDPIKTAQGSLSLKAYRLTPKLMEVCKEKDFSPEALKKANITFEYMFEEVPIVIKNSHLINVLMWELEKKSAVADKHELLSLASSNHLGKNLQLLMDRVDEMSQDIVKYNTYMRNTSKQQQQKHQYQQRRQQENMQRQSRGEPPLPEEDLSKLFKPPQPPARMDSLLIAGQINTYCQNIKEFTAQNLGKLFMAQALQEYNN
In short: as §1

FAM105A = biological target: T3, FAM105A (UniProt Q9NUU6)
T3 sequence (whole entry): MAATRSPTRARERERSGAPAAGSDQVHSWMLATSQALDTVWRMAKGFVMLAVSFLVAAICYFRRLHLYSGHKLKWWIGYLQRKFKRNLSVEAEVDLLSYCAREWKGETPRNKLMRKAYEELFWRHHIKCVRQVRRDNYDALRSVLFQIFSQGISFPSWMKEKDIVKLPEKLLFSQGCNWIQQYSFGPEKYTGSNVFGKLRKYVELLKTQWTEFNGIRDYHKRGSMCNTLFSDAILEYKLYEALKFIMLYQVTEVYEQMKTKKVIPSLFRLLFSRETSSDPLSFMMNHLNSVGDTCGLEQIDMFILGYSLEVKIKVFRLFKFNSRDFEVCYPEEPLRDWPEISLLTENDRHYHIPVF
In short: as §1

OTUB1 = OTUB1 (UniProt Q96FW1)
OTUB1, sequence (Q96FW1 whole entry): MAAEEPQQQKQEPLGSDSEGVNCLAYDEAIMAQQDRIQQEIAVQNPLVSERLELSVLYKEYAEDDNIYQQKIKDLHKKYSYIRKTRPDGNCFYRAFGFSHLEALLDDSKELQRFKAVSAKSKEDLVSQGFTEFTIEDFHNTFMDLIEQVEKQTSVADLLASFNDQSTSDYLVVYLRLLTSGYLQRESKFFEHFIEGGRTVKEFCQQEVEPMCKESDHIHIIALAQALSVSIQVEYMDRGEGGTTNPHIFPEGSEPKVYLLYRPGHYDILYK
In short: as §1

OTUD4 = biological target: T4, OTUD4 (UniProt Q01804)
T4 sequence (whole entry): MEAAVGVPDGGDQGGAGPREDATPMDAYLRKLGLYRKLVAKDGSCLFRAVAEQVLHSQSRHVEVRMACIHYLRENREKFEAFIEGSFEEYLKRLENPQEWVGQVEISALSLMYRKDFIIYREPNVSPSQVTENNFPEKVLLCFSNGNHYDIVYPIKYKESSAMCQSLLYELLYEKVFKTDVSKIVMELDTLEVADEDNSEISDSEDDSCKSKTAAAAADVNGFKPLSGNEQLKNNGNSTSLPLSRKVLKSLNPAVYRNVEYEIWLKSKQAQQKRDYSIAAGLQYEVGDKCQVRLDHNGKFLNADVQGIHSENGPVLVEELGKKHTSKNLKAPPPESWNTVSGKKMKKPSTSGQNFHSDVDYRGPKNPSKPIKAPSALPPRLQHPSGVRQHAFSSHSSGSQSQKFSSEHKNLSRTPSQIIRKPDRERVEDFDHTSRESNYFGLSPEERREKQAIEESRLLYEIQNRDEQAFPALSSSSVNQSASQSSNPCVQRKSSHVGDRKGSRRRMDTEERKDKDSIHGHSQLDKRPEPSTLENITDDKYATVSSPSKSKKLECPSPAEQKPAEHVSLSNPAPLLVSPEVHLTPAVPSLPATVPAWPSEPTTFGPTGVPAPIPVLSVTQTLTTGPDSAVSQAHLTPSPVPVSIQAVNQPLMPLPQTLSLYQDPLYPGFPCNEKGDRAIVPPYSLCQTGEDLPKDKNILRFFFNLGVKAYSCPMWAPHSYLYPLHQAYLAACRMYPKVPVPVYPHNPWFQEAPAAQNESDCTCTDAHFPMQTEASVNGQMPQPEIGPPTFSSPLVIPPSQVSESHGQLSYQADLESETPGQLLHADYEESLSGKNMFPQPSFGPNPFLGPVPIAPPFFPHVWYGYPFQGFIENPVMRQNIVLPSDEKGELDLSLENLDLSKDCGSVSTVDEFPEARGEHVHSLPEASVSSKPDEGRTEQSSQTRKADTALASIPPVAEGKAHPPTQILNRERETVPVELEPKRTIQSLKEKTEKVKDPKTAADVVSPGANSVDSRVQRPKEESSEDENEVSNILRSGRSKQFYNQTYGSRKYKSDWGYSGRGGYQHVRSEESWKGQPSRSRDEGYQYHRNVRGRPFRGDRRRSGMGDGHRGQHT
In short: as §1

OTUD5 = biological target: T5, OTUD5 (UniProt Q96G74)
T5 sequence (whole entry): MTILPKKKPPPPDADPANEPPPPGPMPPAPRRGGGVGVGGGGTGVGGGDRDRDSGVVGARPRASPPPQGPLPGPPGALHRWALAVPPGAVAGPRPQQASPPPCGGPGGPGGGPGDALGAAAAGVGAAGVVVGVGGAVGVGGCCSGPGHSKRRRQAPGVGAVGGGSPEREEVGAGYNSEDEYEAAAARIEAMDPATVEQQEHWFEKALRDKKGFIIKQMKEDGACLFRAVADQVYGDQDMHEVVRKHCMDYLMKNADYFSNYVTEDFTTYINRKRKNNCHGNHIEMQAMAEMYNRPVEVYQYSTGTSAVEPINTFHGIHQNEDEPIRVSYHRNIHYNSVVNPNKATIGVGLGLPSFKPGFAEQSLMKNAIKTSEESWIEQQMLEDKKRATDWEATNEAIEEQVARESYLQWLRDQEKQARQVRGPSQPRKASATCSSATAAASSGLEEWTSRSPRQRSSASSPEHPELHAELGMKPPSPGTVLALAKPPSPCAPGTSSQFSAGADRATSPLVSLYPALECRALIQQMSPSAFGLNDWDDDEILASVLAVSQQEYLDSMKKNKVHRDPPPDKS
In short: as §1

Measured: log2 ratio of Biotin-Ahx-Ub-VS probe labelling

O=C(CCl)NCC(=O)N1CCCC1
inactive: ALG13 0.0112 | ATXN3 -0.179 | BAP1 -0.409 | EIF3F -0.198 | EIF3H 0.0708 | FAM105A -0.573 | OTUB1 -0.202 | OTUD4 -0.278 | OTUD5 -0.231
